Screening data deposited in PubChem by several laboratories.
Shown are actives, neighbours in structure and some others; about 2.8% of the full set was active somewhere.
SENP8 block-1: SENP8 protease inhibitors, primary screen, biochemical, luminescence | purified SENP8, Z-RLRGG-aminoluciferin cleavage | inhibition, % at 10 µM | 330,000 compounds, 1.2% hits | AID 2540, 2010; in the data active = inhibition above about 50%
HSP90 refold inh: HSP90 inhibitors, primary screen, cell lysate, luminescence | Rabbit reticulocyte lysate, luciferase refolding luminescence, 3 h | inhibition, % at 5.6 µM | 290,000 compounds, 0.91% hits | AID 1789, 2009;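 active = inhibition above the screen-wide mean plus 3 SD, computed separately per campaign, cut at about 16% in these data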;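 also: 0% = DMSO wells and 100% = 60 µM geldanamycin wells; inhibitors lower the luminescence because luciferase stays unfolded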
SENP6 inh: SENP6 protease inhibitors, primary screen, biochemical, luminescence, uHTS; Recombinant SENP6 catalytic domain, aminoluciferin luminescence; inhibition, % at 10 µM; 330,000 compounds, 1.8% hits;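 active = inhibition above about 50% at the single tested dose, limit read from the data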;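 also: plate controls were DMSO wells with enzyme for no effect and DMSO wells lacking enzyme for full effect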
SENP7 inh: SENP7 protease inhibitors, primary screen, biochemical, luminescence, uHTS | 330,000 compounds, 1.5% hits | AID 434973, 2010 | recombinant SENP7, Z-RLRGG-aminoluciferin luminescence, 40 min | inhibition, % at 5 µM | Sentrin-specific protease 7 (Homo sapiens), Q9BQF6;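 active = inhibition above about 50% at the single test dose, limit read from the data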;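 also: plate controls were DMSO with enzyme for no effect and no enzyme buffer wells for full effect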
Target sequence (Q9BQF6 706-1050 limits assumed): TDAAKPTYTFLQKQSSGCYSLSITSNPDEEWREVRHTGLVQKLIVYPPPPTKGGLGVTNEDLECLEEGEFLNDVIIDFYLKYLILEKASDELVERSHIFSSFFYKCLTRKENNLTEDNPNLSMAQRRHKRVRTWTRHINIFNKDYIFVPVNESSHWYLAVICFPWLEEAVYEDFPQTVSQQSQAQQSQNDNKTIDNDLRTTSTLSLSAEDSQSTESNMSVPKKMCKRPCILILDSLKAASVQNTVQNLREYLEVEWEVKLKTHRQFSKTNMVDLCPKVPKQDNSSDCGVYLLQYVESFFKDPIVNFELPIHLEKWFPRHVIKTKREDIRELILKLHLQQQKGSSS
SENP8 block-2: human SENP8 protease inhibitors, primary screen, biochemical, fluorescence, Nedd8 protein substrate, uHTS. recombinant SENP8. inhibition, % at 20 µM. 360,000 compounds, 0.64% hits; in the data active = inhibition mostly above about 40%, no sharp cut-off; inactive = mostly below about 27%
Platelet DG rel: inhibitors of platelet dense granule secretion, primary screen, cell-based, MLPCN, human platelets. human platelet-rich plasma, SFLLRN dense granule ATP release, luminescence. inhibition, %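 (compounds screened at 7.5 µM in platelet-rich plasma)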. 300,000 compounds, 0.22% hits;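 active = mean replicate score, as percent of positive control, at or above 50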
SENP8 conf: SENP8 protease inhibitors, retest, confirmation, biochemical, luminescence, single concentration; shares compounds with SENP7 inh; Recombinant SENP8, Z-RLRGG-aminoluciferin luminescence, 60 min; inhibition, % at 12.5 µM; 6,200 compounds, 40% hits;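 active = mean inhibition across replicates above about 50%, limit read from the data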
SENP6 conf: SENP6 protease inhibitors, confirmation, biochemical, luminescence, single concentration; recombinant SENP6, Z-RLRGG-aminoluciferin luminescence; 6,200 compounds, 58% hits; inhibition, % at 12.5 µM; shares compounds with SENP7 inh
SENP7 confirm: SENP7 protease inhibitors, retest, confirmation, biochemical, luminescence, single concentration. shares compounds with SENP7 inh. recombinant SENP7, Z-RLRGG-aminoluciferin luminescence, 40 min. inhibition, % at 12.5 µM. 6,200 compounds, 69% hits. AID 488917, 2010
Casp3 SENP sel: caspase-3 protease inhibitors, confirmation, selectivity assay for SENP inhibitor project, biochemical, single concentration. AID 488918, 2010. shares compounds with SENP7 inh. purified caspase-3, Z-DEVD-aminoluciferin luminescence, 60 min. inhibition, % at 12.5 µM. 6,200 compounds, 60% hits;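 active = mean inhibition above about 50%, limit read from the data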;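 also: plate controls were enzyme with DMSO for no effect and wells without caspase-3 for full effect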
Target sequence (P42574 28-227 limits assumed): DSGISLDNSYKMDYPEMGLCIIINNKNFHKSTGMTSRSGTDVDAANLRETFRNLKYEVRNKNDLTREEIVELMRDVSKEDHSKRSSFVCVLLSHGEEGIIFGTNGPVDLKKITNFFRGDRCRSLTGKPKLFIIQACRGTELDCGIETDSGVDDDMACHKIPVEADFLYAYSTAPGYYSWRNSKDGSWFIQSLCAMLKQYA
Luc interf: luminescence interference (SENP counter-screen); shares compounds with SENP7 inh; Pre-incubated SENP8/Z-RLRGG-aminoluciferin, luciferase luminescence interference; inhibition, % at 12.5 µM; 6,200 compounds, 39% hits; AID 488919;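 active = mean inhibition above about 50% when retested at one dose, limit read from the data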;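 also: plate controls were DMSO wells with completed reaction for no effect and substrate without enzyme for full effect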
The depositor's hits bear a star; x = not tested or not shown.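 The calls were made as follows, unless noted: active = mean inhibition above about 50% in the one-dose retest (limit read from the data); inactive = the rest.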

SMILES | SENP8 block-1 | HSP90 refold inh | SENP6 inh | SENP7 inh | SENP8 block-2 | Platelet DG rel | SENP8 conf | SENP6 conf | SENP7 confirm | Casp3 SENP sel | Luc interf
Clc1ccccc1-c1ncc(-c2ccccc2)o1 | 87.5* | -6.1 | 90.6* | 92.4* | -415.7 | -7.0 | 79.4* | 91.5* | 98.7* | 79.2* | 83.7*
O=C(Nc1ccccc1C(=O)O)c1cccc(C(=O)Nc2ccccc2C(=O)O)c1 | 71.3* | 0.6 | 80.3* | 9.6 | 6.5 | -6.0 | 87.1* | 85.7* | 97.8* | 88.3* | 69.9*
NC(=O)c1ccccc1OCc1nc2ccccc2s1 | 36.7 | 1.7 | 47.9 | 37.9 | -20.8 | -7.6 | x | x | x | x | x
C[C@H](O)[C@@H]1CN2CCc3c([nH]c4ccccc34)[C@@H]2C[C@@H]1N(C)C(=O)OCc1ccccc1 | x | x | x | x | -367.1 | x | x | x | x | x | x
COc1ccc(Nc2nc(Nc3ccc(OC)cc3)nc(SC3=NCCS3)n2)cc1 | -2.0 | 2.7 | -21.6 | 0.5 | 12.1 | x | x | x | x | x | x
CN=c1scc(C)n1/N=C/c1ccc(O)cc1O | 76.5* | 7.6 | 77.9* | 77.5* | -33.3 | 23.9 | 90.3* | 88.3* | 99.1* | 88.0* | 85.6*
Cc1ccc(C(=O)/C=C/Nc2ccc3c(c2)OCO3)cc1 | -3.6 | 1.8 | 38.2 | 60.2* | -30.3 | 7.5 | 14.6 | 14.8 | 26.4 | 22.8 | 6.3
Nc1nonc1C(=O)NCCNS(=O)(=O)c1ccc(Br)cc1 | -4.3 | 0.9 | -31.2 | 90.0* | 9.3 | -0.1 | -4.1 | 2.3 | 7.9 | 6.2 | -1.6
O=C(Nc1ccc(N2CCOCC2)cc1)c1ccc(Br)o1 | 32.6 | 13.8 | 44.8 | 49.6 | 4.1 | 4.9 | x | x | x | x | x
CCCCc1ccc(-c2ccc(C)cc2O)nc1 | 53.1* | -1.0 | 13.8 | 72.5* | 27.4 | -4.7 | 18.8 | 30.3 | 29.6 | 42.4 | 17.7
O=C(Nc1ccc(-c2nc3cccnc3s2)cc1)c1ccco1 | 85.8* | 2.4 | 93.2* | 89.5* | -384.8 | 11.3 | 74.9* | 91.3* | 98.9* | 79.3* | 22.1
Cc1cc(O)c(/C=N/Nc2ccccc2Cl)c(=O)o1 | 73.7* | 0.0 | 84.3* | 40.5 | -105.8 | -3.4 | 72.2* | 67.6* | 86.6* | 88.4* | 63.3*
CCn1c(Cc2ccccc2)nnc1SCC(=O)Nc1nccs1 | 2.6 | 0.7 | 0.8 | 82.0* | 19.7 | 6.0 | 10.3 | 8.1 | -6.1 | -3.0 | 1.6
O=C1NC(=S)S/C1=C\c1coc2ccccc2c1=O | -0.7 | -0.8 | -18.0 | 14.1 | -76.2 | 5.5 | x | x | x | x | x
COC(=O)c1ccccc1NC(=O)Nc1cccnc1 | 58.8* | -4.4 | 76.5* | 0.8 | -33.3 | 6.6 | 4.8 | 72.5* | 95.0* | 92.2* | 69.5*
O=[N+]([O-])c1cccc(-c2noc(-c3ccco3)n2)c1 | 45.2 | 2.0 | 68.3* | 54.3* | 16.5 | 1.4 | 8.9 | 8.0 | 28.6 | 24.7 | 9.1
COc1cc(/C=C/c2noc(-c3ccccc3O)n2)ccc1OC(C)=O | -9.9 | -7.0 | 12.4 | 18.9 | 1.7 | 0.6 | x | x | x | x | x
CN(C)/C=C/C(=O)c1ccc(Oc2ncccn2)cc1 | -9.4 | -1.1 | -6.7 | -5.6 | 1.3 | -0.1 | x | x | x | x | x
CC(C)(C)CC(C)(C)NCC(O)COc1ccc2c(c1)CCC2 (stereo not given) | 0.3 | 1.8 | 4.2 | -1.1 | 22.2 | 4.5 | x | x | x | x | x
O=C1NC(=S)S/C1=C\c1coc2ccc(O)cc2c1=O | 60.5* | 2.4 | 80.8* | 4.4 | 17.7 | -15.1 | 7.0 | 69.3* | 44.5 | 37.0 | 74.1*
COC(=O)c1ccc(-c2nc3ccc(C)cc3o2)cc1 | 24.8 | 10.7 | -19.3 | 70.0* | -293.3 | -0.8 | 31.2 | 31.2 | 36.2 | 47.5 | 16.5
O=C(CCCOc1ccc(Cl)cc1Cl)Nc1ccccc1C(=O)O | 71.1* | -2.2 | 85.8* | -0.5 | -3.1 | 5.2 | 83.1* | 82.4* | 89.7* | 64.2* | 82.5*
Clc1ccc(OCc2nc(-c3ccncc3)no2)c(Cl)c1 | 4.8 | -1.8 | 55.2* | 24.5 | 18.8 | -3.2 | 34.3 | 25.3 | 64.9* | 26.5 | 41.9
C/C(=C\C(=O)c1ccc(C)cc1)Nc1cccc(O)c1 | 76.4* | -6.0 | 84.1* | -20.8 | 16.5 | 8.8 | 81.9* | 87.3* | 98.1* | 69.8* | 88.2*
CC(/C=C/c1ccc(O)cc1)=N/O | 81.1* | 4.5 | 90.9* | 85.2* | 2.3 | 7.1 | 85.8* | 84.5* | 96.0* | 93.1* | 86.5*
SMILES | SENP8 block-1 | HSP90 refold inh | SENP6 inh | SENP7 inh | SENP8 block-2 | Platelet DG rel | SENP8 conf | SENP6 conf | SENP7 confirm | Casp3 SENP sel | Luc interf
COc1ccc(-c2coc3cc(O)ccc3c2=O)cc1 | 14.4 | x | 26.9 | 1.8 | -296.6 | 0.7 | x | x | x | x | x
CC(C)(C)NC(=O)C(c1ccccc1)N(C(=O)CNC(=O)c1cccs1)c1cccnc1 (stereo not given) | -3.1 | 6.8 | -15.9 | 0.8 | 2.0 | 6.0 | x | x | x | x | x
C[C@H](CO)N1C[C@H](C)[C@@H](CN(C)C(=O)Nc2ccc(C(F)(F)F)cc2)Oc2c(NC(=O)CCC(F)(F)F)cccc2C1=O | 10.9 | x | -0.4 | -5.0 | 8.3 | x | x | x | x | x | x
COc1ncccc1-c1nnn(-c2ccc(C)cc2)n1 | 69.9* | -0.6 | 78.5* | 80.0* | -11.7 | 14.1 | 78.4* | 81.2* | 96.3* | 82.3* | 79.1*
O=C(Nc1ccc(F)cc1)C(c1cccc(F)c1)N1CCN(c2ccncc2)CC1 (stereo not given) | x | x | x | x | 7.2 | x | x | x | x | x | x
N#Cc1c(SCC(=O)Nc2nncs2)sc2c(O)cc(=O)[nH]c12 | 1.1 | 7.5 | -5.0 | -0.1 | -11.1 | 4.4 | x | x | x | x | x
COc1ccc(-c2coc3cc(O)c(OC)cc3c2=O)cc1 | 38.7 | x | 45.8 | 53.4* | -494.7 | x | 27.2 | 27.3 | 74.7* | 75.0* | 55.8*
